High-throughput results deposited in PubChem by several laboratories.
This is a sample that favours compounds with a hit; in the whole collection about 1.6% have one here.
NALP1 yeast inh: NALP1 inflammasome inhibitors in reconstituted yeast, colorimetric, S. cerevisiae, triplicate retest; AID 2071, 2009; inhibition, % at 10 µM; S. cerevisiae NALP1/ASC/caspase-1 growth, X-gal OD620, 72 h; hit rate 0.61% among 280,000; in the data active = inhibition mostly above about 24%, no sharp cut-off; inactive = mostly below about 32%
PolyA inh: polyadenylation inhibitors in yeast reporter cells, primary screen, luminescence, S. cerevisiae | S. cerevisiae SKY197-pL101 polyadenylation reporter, beta-gal luminescence; efflux-impaired pdr1/pdr3 knockout yeast; score 100 = 6 SD above DMSO | activity score, % at 12 µM | hit rate 0.02% among 300,000 | AID 1875, 2009;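 active = lowest replicate activity score at least 50, where 100 means six control SD above control mean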;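 also: yeast exposed to compound for 9 h at 30 °C; higher score means more reporter readthrough which indicates perturbed polyadenylation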
OPRM1-OPRD1 inv: inverse agonists of MOR-DOR heterodimerization, primary screen, cell-based, luminescence | hit rate 0.21% among 340,000 | Mu-type opioid receptor (Homo sapiens) + Delta-type opioid receptor (Homo sapiens), … | cell-based MOR-DOR heterodimer luminescence, inverse agonism | inhibition, % at 9.3 µM; in the data active = inhibition above about 22%, passing the limit was not always enough;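 also: 0% = cells with DMSO and 100% = wells without cells with DMSO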
HTR5A ag ctr: HTR5A agonists in luminescence cell assay, primary screen, counter-screen for OPRM1-OPRD1 heterodimer agonist project, full-deck HTS. hit rate 0.61% among 340,000. activation, % at 9.3 µM. 5-hydroxytryptamine receptor 5A (Homo sapiens), P47898. AID 504692, 2011. cell-based; in the data active = activation mostly above about 9.5%, no sharp cut-off; inactive = mostly below about 7.6%;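 also: 0% = cells with vehicle only and 100% = reference agonist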
Target sequence (P47898 whole entry, looked up): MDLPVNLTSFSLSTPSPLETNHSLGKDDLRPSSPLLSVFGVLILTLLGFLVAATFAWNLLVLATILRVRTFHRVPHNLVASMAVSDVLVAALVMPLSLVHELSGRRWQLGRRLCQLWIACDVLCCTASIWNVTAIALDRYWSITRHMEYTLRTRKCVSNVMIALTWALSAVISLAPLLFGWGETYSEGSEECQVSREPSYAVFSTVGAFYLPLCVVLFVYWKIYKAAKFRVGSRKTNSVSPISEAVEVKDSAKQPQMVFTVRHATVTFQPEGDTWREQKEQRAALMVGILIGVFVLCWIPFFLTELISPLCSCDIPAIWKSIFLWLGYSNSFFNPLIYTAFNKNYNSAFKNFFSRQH
OPRM1-OPRD1 ag: agonists of OPRM1-OPRD1 heterodimerization, primary screen, cell-based, luminescence. Mu-type opioid receptor (Homo sapiens) + Delta-type opioid receptor (Homo sapiens), …. cells. hit rate 0.3% among 340,000. activation, % at 9.3 µM; in the data active = activation above about 18%;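 also: 0% = vehicle-treated cells and 100% = reference agonist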
HTR5A inv ag: HTR5A inverse agonists in luminescence cell assay, primary screen, counter-screen for OPRM1-OPRD1 heterodimer inverse agonist project, full-deck HTS. 5-hydroxytryptamine receptor 5A (Homo sapiens), P47898. HTR5A cell line, inverse agonism. inhibition, % at 9.3 µM. hit rate 0.083% among 340,000; in the data active = inhibition mostly above about 23%, no sharp cut-off; inactive = mostly below about 18%;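 also: 0% = cells with DMSO and 100% = no-cell wells with DMSO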
* = called active by the depositor; · = no result shown.

SMILES	NALP1 yeast inh	PolyA inh	OPRM1-OPRD1 inv	HTR5A ag ctr	OPRM1-OPRD1 ag	HTR5A inv ag
Nc1nc(-c2ccc3c(c2)CCCC3)c(CC(=O)O)s1	37*	-4	7	-2	-2	7
O=C(/C=C/c1cccs1)c1ccc([N+](=O)[O-])cc1	43*	0	-19	4	4	15
Cc1cccc2c1-c1sc(C(=O)NCCCN3CCC(C)CC3)cc1CO2	31	-6	-22	11*	4	6
NC(N)=N/N=C/c1ccccc1	18	-8	13	3	-2	20
CCCc1nc2ccc(NC(C)=O)cc2c(=O)n1Cc1ccc(Cl)cc1	5	-9	-2	10*	0	-27
CCc1noc(C)c1C(=O)Nc1cc(S(=O)(=O)N2CCOCC2)ccc1N1CCN(CC)CC1	·	13	20	5	-4	30
O=C(O)CN(c1ccccn1)S(=O)(=O)c1ccccc1	43*	-4	-4	4	1	-15
CC(C)CCOc1ccc(CO[C@@H]2[C@H]3OC(C)(C)O[C@H]3O[C@@H]2C(O)CO)cc1 (stereo partly specified)	17	-16	-5	-3	1	12
Cn1c(N2CCN(S(=O)(=O)c3ccc(F)cc3)CC2)nc2ccccc21	-2	-18	10	-1	-2	17
CC(C)(C)NC(=O)CN(Cc1cccs1)C(=O)c1csnn1	20	14	4	-3	-1	-14
COc1ccc(C2(NC(C)=O)CCN(Cc3cccnc3)CC2)cc1	11	14	16	2	-3	-16
O=C(CN1C(=O)C(=O)c2ccccc21)OCN1C(=O)c2ccccc2C1=O	-15	8	30	-2	-6	5
NC(=O)c1ccccc1NC(=O)CCCc1ccccc1	11	-15	18	-2	-4	8
Cc1cc(Nc2ccc(Cl)cc2)nc(NCc2ccccc2)n1	76*	10	-55	3	12	23
O=c1oc(-c2cccs2)nc2ccc(Cl)cc12	-9	8	-4	1	1	-3
COc1ccc(Nc2nc(Nc3ccc(OC)cc3)nc(SC3=NCCS3)n2)cc1	-9	-7	-1	9.8*	0	-38
Cc1onc(C(=O)N2CCN(c3ccccc3)CC2)c1[N+](=O)[O-]	20	-1	17	0	-3	4
Cc1cccc(NC(=O)COC(=O)COc2ccc3c(c2)CCC3)c1	·	·	-11	1	3	3
COC(=O)c1cc(C(=O)N2CCN(c3cccc(C)c3C)CC2)cc([N+](=O)[O-])c1	21	103*	18	0	-4	-2
Cc1onc(-c2ccccc2)c1C(=O)/C=C/N(C)C	-5	-5	20	1	-4	-19
COc1ccc(Cl)cc1NC(=S)NCc1ccccn1	13	-10	15	2	-3	3
COc1cccc(NC(=O)COC(=O)Cc2ccc(Cl)cc2)c1	30*	20	-16	-3	3	6
COc1cc(C(=O)NCc2ccc(S(N)(=O)=O)cc2)ccc1OCC(=O)N1CCOCC1	·	·	4	1	-1	-3
Cc1c(O)nc(SCC(=O)Nc2nccs2)n(-c2ccccc2F)c1=O	41*	17	3	-1	-1	6
CN(C)CCCN(C(=O)CCOc1ccccc1)c1nc2c(F)cccc2s1	52*	-6	25	4	-5	-3
SMILES	NALP1 yeast inh	PolyA inh	OPRM1-OPRD1 inv	HTR5A ag ctr	OPRM1-OPRD1 ag	HTR5A inv ag
COc1ccc(NC(=O)C2CCCNC2)cc1OCC(C)C (stereo unspecified)	18	5	9	6	-2	-5
CCN1CCN(C(=S)Nc2ccc(Cl)c(Cl)c2)CC1	51*	-3	9	1	-2	21
Cc1ccc(NC(=O)Nc2ccc3c(c2)CCC3)cc1	38*	-2	3	0	-1	-14
CCCCn1nnc(NC(=O)c2ccc(-c3ccccc3[N+](=O)[O-])o2)n1	30*	-14	5	1	-1	9
CSc1ccc(/C=C/C(=O)c2ccc(O)cc2)cc1	59*	4	-12	7	2	3
CC(C)Oc1cccc(C(=O)N/N=C/c2ccoc2)c1	11	·	-1	0	0	-7
COC(CNC(=O)c1cccc2c1C(=O)N(Cc1cccnc1)C2)OC	41*	7	5	3	-1	-8
Cc1ccc(C(=O)NC(=S)N2CCN(C(=O)OC(C)(C)C)CC2)cc1Br	19	-7	21	1	-4	17
CCOc1cc(-c2nc(-c3ccc(C)nc3OCC)no2)cc(OCC)c1OCC	26	1	1	4	0	1
COCCC(=O)Nc1ccc2c(c1)CN(C(=O)CCSC)CC2	-3	-6	19	5	-4	-1
CCOC(=O)c1nnn(-c2nonc2N)c1COc1ccccc1	-4	-10	-19	11*	3	-11
COc1ccc(NC(=O)c2ccc(F)cc2)cc1S(=O)(=O)Nc1cc(C)ccc1Br	31	-1	-33	12*	5	-9
CCOc1cc(-c2nc(-c3ccc(C)nc3OC)no2)cc(OCC)c1OCC	27*	-13	1	5	0	14
COCCNC(=O)CCc1c(C)nc2c(-c3ccc(F)cc3)c(C)nn2c1C	36*	-3	12	8	-2	-22
O=c1c([N+](=O)[O-])c(NCCN2CCCCCC2)c2ccccc2n1-c1ccccc1	18	7	-9	1	1	21
CCOC(=O)c1ccc(NC(=O)C(C)Sc2nc(O)c(-c3ccccc3)c(=O)[nH]2)cc1 (stereo unspecified)	-4	4	10	2	-2	-6
Cc1c(CBr)[n+](=O)c2c(n1[O-])C(Br)CCC2Br (stereo unspecified)	42*	-12	1	7	0	4
Cc1cc(C)n(-c2ccc(C(=O)NCc3ccc(F)cc3)cc2)n1	29*	8	14	1	-3	-2
CCCCN(C)CCN1C(=O)C2C(C(=O)Nc3ccc(C)cc3)C3C=CC2(O3)C1C(=O)NC1CCCCC1 (stereo unspecified)	12	26	-18	0	2	0
CSCC(C)N1CCC(CCC(=O)NC2CC2)CC1 (stereo unspecified)	12	8	20	12*	-4	9
Cc1ccccc1C(=O)NCC(=O)NNC(=O)c1cccc(Cl)c1	·	·	-22	-3	5	7
CCOC(=O)C1CCCN(C2CC(=O)N(c3ccccc3)C2=O)C1 (stereo unspecified)	13	11	2	2	0	-6
